# Pf Dd2 growth: Plasmodium falciparum Dd2 growth inhibition. P. falciparum Dd2 growth, SYBR Green, 72 h. Potency, µM (top dose mostly 28.9 µM), usual class: inhibitors. hit rate 4.3% among 120,000; active means well fitted inhibition curve with a large enough effect; further: nearly all actives have a fitted effect of over 65% in size
#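 Readout: SYBR Green fluorescence, 485 nm excitation, 535 nm emission, after ~16 h lysis at 37C. Before that, Dd2-infected red cells (2.5% hematocrit) grew 72 h with compound, 29 uM top final concentration.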
# A number is an active result; . = inactive; [ ] = another dose, or the depositor's remark. Shown is part of a subset that was picked to be rich in hits.
SMILES,Pf Dd2 growth
COC(=O)c1scc(-c2ccc(C)cc2)c1S(=O)(=O)N1CCN(c2ccc(C)cc2C)CC1,.
COc1ccccc1N1CCN(CC[C@H]2CN(C(=O)Nc3ccccc3)CC[C@H]2CC(=O)O)CC1,.
Cc1ccc(-n2c(C3CCN(C(=O)c4cccc(N(C)C)c4)CC3)n[nH]c2=O)cc1,.
COCc1nc2nc(-c3ccccc3)c(Nc3ccc(F)c(OC)c3)cc2n1C,.
OCC1(Cc2cccc(Cl)c2)CCCNC1 (stereo not drawn),11µM
Cn1ncnc1CCNC(=O)C1CCN(C(=O)C2CCC2)CC1,.
CC(C)(C)C(=O)N1CCCC(c2nn(-c3ccccc3)c(=O)[nH]2)C1 (stereo not drawn),.
COCc1ccc2c(c1)c(OC(C)(C)C(=O)NC1CC1)nn2Cc1ccccc1,.
CCN1CCN(c2cc(C)c3cc(NC(=O)/C=C/c4ccc(C)cc4)ccc3n2)CC1,1.1µM
CC1=C[C@@H](CNS(=O)(=O)c2ccc(C)cc2)[C@H](C(C)C)C[C@H]1CC(=O)N(C)Cc1cccnc1,12.6µM
CCN(CC)S(=O)(=O)c1ccc(NC(=O)[C@H](CSCc2ccccc2)N2Cc3ccccc3C2=O)cc1,5µM
N#Cc1ccc(CN2CCC3(CC2)COc2ccccc2C(=O)N3)cc1,2.51µM
COc1cc(C)ccc1OCc1cc(C(=O)NCc2n[nH]c3c2CCC3)no1,.
Cc1nc(C)c(C(=O)N2CCC(c3noc(-c4cnccn4)n3)C2)s1 (stereo not drawn),.[5.79 µM]
COCc1cc(C[C@@H]2CC[C@H](O)[C@@H](CNC(=O)N3CCOCC3)O2)no1,.
COc1ccc(-n2nc(C3CCN(C(=O)Cc4cccc(Cl)c4)CC3)[nH]c2=O)cc1,.
CCCN1C(=O)C(CC(=O)N2CCCC2)Sc2ncccc21 (stereo not drawn),.
Cc1noc(-c2ccc3c(c2)OCO3)c1C(=O)NCc1cc(F)cc(F)c1,.
Cc1cccc(CC(=O)N2CCC[C@H]2c2nc(-c3ccccc3)no2)c1,.
O=C1C(O)C2(CCCCC2)N1C1CCNCC1 (stereo not drawn),.
O=C1NC2(CCN(Cc3cccnc3)CC2)COc2ccccc21,.
CCNC(=O)N1CC(Oc2ccccc2-c2nc(-c3cnccn3)no2)C1,.
Cc1ccc(OCC(=O)Nc2ccc3nc(Nc4cccc(Cl)c4)cc(C)c3c2)cc1,.
CN1[C@@H](CCC(=O)N2CCN(c3ccccn3)CC2)CNC(=O)[C@@H]2[C@H]1CCN2Cc1cccs1,.
O=C(Nc1ccc(Br)cc1F)N1CC=C(c2c[nH]c3ccccc23)CC1,.
SMILES,Pf Dd2 growth
O=C(NCc1cc2n(n1)CCCNC2)C1Cc2ccccc2S(=O)(=O)N1 (stereo not drawn),.
O=C(NC[C@H]1O[C@@H](CC(=O)N2CCN(c3ccc(F)cc3)CC2)[C@H](O)[C@@H]1O)C1CC1,.
CCN(CC)Cc1cnc2c(C(=O)NC[C@@H](C)O)cnn2c1,.
Cn1nccc1CN1CCCC2(C1)NC(=O)c1ccccc1O2 (stereo not drawn),.
COc1ccc(C)cc1NC(=O)N1CCC(OC2CCN(Cc3ccccc3)CC2)CC1,11.2µM
CCOc1ccccc1Nc1sc(C(=O)c2ccccc2)c(N)c1C(=O)Nc1ccccc1,.
Cc1ccc(-n2c(/C=C\c3ccc(F)cc3)nc3ccccc3c2=O)cc1Cl,.
COC(=O)c1ccc2nc(CO[C@H]3CN(Cc4cccnc4)C[C@H]3F)[nH]c2c1,.
COc1ccc(-c2nc3c(c(=O)[nH]2)CCN(C(=O)NCC2CCCO2)C3)cc1 (stereo not drawn),.
O=C(c1cccc(F)c1)N1CCC(Oc2ccccc2-c2nc(C3CCOCC3)no2)C1 (stereo not drawn),.
Cc1cccc(N2CCN(S(=O)(=O)c3cc(Br)cc4c3N(C(=O)C3CC3)CC4)CC2C)c1 (stereo not drawn),11µM
Cc1c(-c2ccccc2)n(-c2ccccc2O)c2nc3c(c(=O)n(C)c(=O)n3C)n12,3.16µM
COCCN1C(=O)c2cccn2CC1CNC(=O)COc1ccccc1 (stereo not drawn),.
Cc1ccsc1C(=O)N1CCc2nn(CC3CC3)c(=O)n2CC1,.
Cc1ccoc1C(=O)N1CCC(N2CCCC(C(=O)NCc3ccccc3)C2)CC1 (stereo not drawn),.
COc1ccc(-c2nc3c(c(=O)[nH]2)CCN(C(=O)Nc2cc(F)cc(F)c2)C3)cc1,.
Cc1ccc(C(=O)N2CCC3(CC2)NC(=O)c2ccccc2O3)cc1,.
CCn1c2ccccc2c2cc(CN3CCN(Cc4ccccc4F)CC3)ccc21,.
CN1C(=O)Cc2ccccc2C1C(=O)NC1CCCC1 (stereo not drawn),.
Cc1ccc(-c2cc(-c3ccncc3)c3cncn3c2)cn1,.
Cc1ccc(C)c(N2CCN(C(=O)c3cnn(-c4ccccc4Cl)c3C3CCN(C(=O)OC(C)(C)C)CC3)CC2)c1,3.5µM

# Bioassay records (PubChem)
